GPR32 ag = GPR32 (DRV1) agonism, beta-arrestin recruitment; O75388; CHO-K1 GPR32 beta-arrestin PathHunter luminescence, 90 min; zero percent set by DMSO-only wells; activation, % at 76.9 µM; 48,000 compounds, 2.5% hits; AID 1346428;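 active means activation of at least 60% and not above a set upper limit, about 1 call in 100 departs from these limits; inconclusive means activation of 40% to 60%, or above that upper limit; inactive means activation under 40%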; further: 0% is about no effect
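GPR32 activation in stably transfected CHO-K1 cells, detected as beta-arrestin recruitment by enzyme-fragment complementation. Compound exposure: 90 min, 37 °C.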
GALK inhibitor = inhibitors of human galactokinase (GALK). Potency, µM (top dose mostly 57.5 µM), inactives show at the highest dose activity, negative = inhibition, most hits filed as inhibitors. P51570. 44,000 tested, under 10 active. recombinant GALK, Kinase-Glo ATP luminescence, 1 h. AID 1347072;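 further: plate controls were full GALK reaction for no effect and reaction lacking GALK for full effect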
Target sequence (P51570 whole entry, looked up): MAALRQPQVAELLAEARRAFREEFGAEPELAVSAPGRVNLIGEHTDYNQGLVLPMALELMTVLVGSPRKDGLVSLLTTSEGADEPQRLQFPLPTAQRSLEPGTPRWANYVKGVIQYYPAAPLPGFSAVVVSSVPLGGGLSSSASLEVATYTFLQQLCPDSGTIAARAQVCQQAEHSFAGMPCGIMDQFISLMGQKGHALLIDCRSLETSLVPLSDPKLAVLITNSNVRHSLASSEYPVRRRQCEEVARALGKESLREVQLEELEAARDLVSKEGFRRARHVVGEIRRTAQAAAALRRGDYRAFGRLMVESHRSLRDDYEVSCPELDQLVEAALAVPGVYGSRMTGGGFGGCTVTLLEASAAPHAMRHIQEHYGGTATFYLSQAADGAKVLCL
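5 nM GALK; 35 uM ATP; 100 uM D-galactose; 20 mM HEPES pH 8.0, 5 mM MgCl2, 60 mM NaCl, 1 mM DTT, 0.01% BSA; 1 h RT; Kinase-Glo Plus luminescence.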
GALC G270D act = enhancers of human galactocerebrosidase G270D mutant activity in cells | P54803 | 45,000 compounds, 0.1% hits | AID 1159614 | 145M-Twi-hGALC-G270D cells (Twitcher mouse brain line with human GALC G270D), HMU-beta-Gal fluorescence, 48 h | Potency, µM (doses to about 57.5 µM), most hits filed as activators; further: potency means the concentration at half of the fitted maximal effect; 0% is about no effect; nearly all actives have a fitted effect of over 65% in size
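Fluorogenic HMU-b-Gal hydrolysis (0.1 mM final, pH 5.2 citrate-phosphate with 1 mg/mL sodium taurocholate; carbonate stop buffer) measures mutant GALC activity after compound treatment of live 145M-Twi Twitcher brain cells stably carrying human GALC-G270D, with wild-type GALC line alongside; activation sought.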
NTMT1 inhibitor = inhibitors of human N-terminal methyltransferase NTMT1 | Q9BV86 | NTMT1 MTase-Glo SAH luminescence, purified enzyme | Potency, µM (top dose mostly 114 µM), without a hit: top-dose activity change, negative = inhibition, most hits filed as inhibitors | 59,000 compounds, 2.5% hits;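 further: potency means the concentration at half of the fitted maximal effect; plate controls were DMSO vehicle for no effect and no enzyme for full effect; nearly all actives have a fitted effect of over 65% in size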
B2AR arrestin ag = agonists recruiting beta-arrestin to human beta2-adrenergic receptor; 44,000 tested, under 10 active; P07550; Potency, µM (doses to about 46.1 µM), usual class: activators; HTLA Tango cells, beta-arrestin recruitment, luciferase luminescence, 18 h; AID 1347077;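 further: potency means the concentration at half of the fitted maximal effect; 0% = DMSO and full agonism = EC100 isoproterenol or metaproterenol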
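Luminescence read-out: arrestin recruitment to recombinant beta2-AR releases tTA, inducing luciferase. Cells exposed 18 hr at 37 degrees C to up to 46 microM compound; %Activity from corrected signal, concentration-response curves classified by r2, magnitude and efficacy.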
Starred values were filed as active, the others as inactive; i = inactive; ? = inconclusive; nt = no result shown; ! = not confirmed by another sample; [ ] = another dose, or the depositor's remark. This is a sample that favours compounds with a hit; in the whole collection about 3.6% have one here. Unless noted, the call rests on the fitted dose curve; in most records, active means well fitted curve in the direction sought with a large enough effect; inconclusive means small, poorly fitted or top-dose-only effect, or another doubt; inactive means no such curve, though single readings can be large; an effect the other way counts as inactive or inconclusive.

SMILES | GPR32 ag | GALK inhibitor | GALC G270D act | NTMT1 inhibitor | B2AR arrestin ag
CCCN(CCc1ccsc1)C1CCc2c(O)cccc2C1 (stereo not given) | nt | nt | nt | -15%[57.5 µM] | nt
CN(C)CCCN1c2ccccc2Sc2ccc(Cl)cc21 | 63*! | nt | i | ? | nt
Cn1cc(-c2ccc3nnc(Sc4ccc5nn(C)cc5c4)n3n2)cn1 | nt | nt | nt | 15%[57.5 µM] | nt
COCCCNc1nc(NCc2ccccc2OC)c2cnn(C)c2n1 | 75* | -2% | i | ? | i
Cc1ccc(Cn2c(C(=O)O)c(CNCc3cccs3)c3ccc(C)cc32)cc1 | 111* | 3% | i | -8% | i
Cc1ccc(C(=O)Nc2cc3cc(Cl)ccc3oc2=O)cc1 | 62* | 0% | i | 9% | i
CCc1ccccc1NS(=O)(=O)c1ccc(OC)c2ncccc12 | 14 | 1% | i | 89µM* | i
CC(=O)c1ccc(N2CCN(C(=O)CCCCn3c(=O)[nH]c4ccsc4c3=O)CC2)cc1 | 27 | -3% | i | -19% | i
COc1ccc(Cl)cc1NC(=O)CN1C(=O)COc2ccc(S(=O)(=O)NC3CCCC3)cc21 | -2 | -3% | i | -1% | i
CCOC(=O)CCNc1cc(N2CCc3ccccc3CC2)nc(-c2ccccn2)n1 | nt | nt | nt | 12% | nt
CC(C)(C)c1ccc(C(=O)NNc2ncnc3c2cnn3-c2ccccc2)cc1 | 104* | 0% | i | 10% | i
COc1cc2c(cc1OC)CC(=O)N(CCCNC[C@H]1Cc3cc(OC)c(OC)cc31)CC2 | nt | nt | nt | 15%[57.5 µM] | nt
CC(CC(=O)NCc1ccc(Cl)cc1Cl)CC1=NS(=O)(=O)c2ccccc2N1 (stereo not given) | 66* | 1% | i | 15% | i
CNCCC(Oc1ccccc1C)c1ccccc1 (stereo not given) | -13 | nt | nt | nt | nt
CC(=O)c1ccc(N2CCN(C(=O)c3ccc4c(c3)CCC(=O)N4)CC2)cc1 | nt | nt | nt | 10% | nt
C=Cc1ccc(Cn2c(C)c(CNCCc3ccc(OCC)cc3)c(C(=O)O)c2C)cc1 | 68* | -1% | i | -18% | i
Cc1ccc(S(=O)(=O)n2cc(C(=O)Nc3nc(-c4ccccc4)cs3)c3ccccc32)cc1 | nt | nt | nt | 20% | nt
CSc1ncc(C(=O)N2CCN(c3ccc(Cl)cc3)CC2)c(C)n1 | -5 | -2% | i | -12% | i
Cc1nc(-c2cccc(F)c2)sc1CCNC(=O)Cc1ccc(F)cc1 | 88* | 1% | i | ? | i
Cc1cccc(N2CCN(C(=O)Cn3c(=O)c4cccn4c4ccc(F)cc43)CC2C)c1 (stereo not given) | -37 | -1% | i | 0% | i
Clc1ccc(C(c2ccccc2)c2c[nH]c3ccccc23)s1 (stereo not given) | 107* | 3% | i | -2% | i
Cc1nc2sc(C(N)=O)c(N)c2c(-c2ccc(Br)cc2)c1C(=O)Nc1ccc(Cl)cc1 | 88* | 3% | i | -20% | i
CCOC(=N)c1nc2ccc3ncnc(Nc4cc(F)c(F)cc4Cl)c3c2s1 | nt | nt | nt | -23% | nt
CCOC(=O)c1ccccc1NC(=O)COC(=O)CC(C)(C)CC1=NS(=O)(=O)c2ccccc2N1 | 84* | -2% | i | -18% | i
O=C(N[C@H](Cc1cscn1)C(=O)N[C@@H](CC1CCCCC1)[C@@H](O)[C@@H](O)C1CC1)c1nc2ccccc2[nH]1 | nt | nt | nt | 5%[57.5 µM] | nt
CC(C)c1ccccc1-c1ncc(N(C)C)c(NCc2ccc(-c3cccnc3)cc2)n1 | nt | nt | nt | 13%[57.5 µM] | nt
Cn1c(=O)n(C)c2cc(N3CCCCC3)c(NC(=O)c3c(F)cccc3F)cc21 | 118* | 1% | nt | nt | i
O=C1OC(COc2ccccc2[N+](=O)[O-])CC1Cc1ccccc1 (stereo not given) | nt | nt | nt | 5% | nt
O=C(Nc1ccc2nc(SCC(=O)N3CCCC3)sc2c1)c1cccc(F)c1 | -6 | 3% | i | 89µM* | i
NS(=O)(=O)c1ccc(Cc2c(-c3cccc(-c4ccccc4)c3)nn(-c3nc(C(=O)O)cs3)c2CC2CC2)cc1 | nt | nt | nt | 45µM* | nt

Screens deposited in PubChem BioAssay by National Center for Advancing Translational Sciences (NCATS).
